HT1080-NT tox: qHTS for induction of synthetic lethality in tumor cells producing 2HG: qHTS for the HT-1080-NT fibrosarcoma cell line. HT-1080-NT fibrosarcoma viability, CellTiter-Glo ATP luminescence, 48 h. 360,000 tested, 1.6% active. AID 686970, 2013. Potency, µM (highest dose often 46.1 µM), for the others: at the highest dose activity, negative = less viability, actives largely listed as cytotoxic;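 also: NT is the 2HG producing partner of a matched IDH1 knockdown line; potency is read from the fitted curve at half-maximal effect; 0% = DMSO-treated cells and -100% = media-only wells without cells; nearly all actives have a fitted effect of over 55% in size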
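Luminescent CellTiter-Glo readout after 48 hours of compound exposure at 37 degrees C defined viability of HT-1080-NT cells. Activity was normalized to DMSO wells and cell-free media wells; concentration-response curves were fitted and assigned curve classes.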
TDP1 cell CPT: qHTS for Inhibitors of human tyrosyl-DNA phosphodiesterase 1 (TDP1): qHTS in cells in presence of CPT; 420,000 tested, 12% active; chicken DT40 Tdp1-/-;hTDP1 cells + 20 nM CPT, ATP luminescence, 48 h; AID 686979, 2013; Potency, µM (series often up to 46.2 µM), for inactives: at the top dose activity change, negative = growth inhibition, most hits filed as inhibitors; also: potency is read from the fitted curve at half-maximal effect; nearly all actives have a fitted effect of over 55% in size
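Chicken DT40 Tdp1-/- cells complemented with human TDP1, 400 cells/well, exposed to compounds plus 20 nM camptothecin for at least 48 h at 37 C; viability read as ATP content by CellTiter-Glo luminescence.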
HT1080 IDH1KD tx: qHTS for induction of synthetic lethality in tumor cells producing 2HG: qHTS for the HT-1080-IDH1KD cell line. 360,000 tested, 2% active. Potency, µM (top dose mostly 46.1 µM), inactives show top-dose activity, negative = toxicity, hits mostly cytotoxic. HT-1080 IDH1 knockdown viability, ATP luminescence, 48 h. AID 686971, 2013;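 also: potency is read from the fitted curve at half-maximal effect; 0% = DMSO wells and -100% = cell-free medium wells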
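Cytotoxicity counter-line: IDH1KD HT-1080, 48 h, CellTiter-Glo. Curves classed by r2, magnitude and activity.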
TDP1 cell noCPT: qHTS for Inhibitors of human tyrosyl-DNA phosphodiesterase 1 (TDP1): qHTS in cells in absence of CPT | AID 686978, 2013 | 420,000 tested, 15% active | Potency, µM (doses to about 46.2 µM), for the others: at the highest dose activity change, negative = growth inhibition, usual class: inhibitors | DT40 Tdp1-/- hTDP1 cells, no CPT, ATP luminescence, 48 h; also: potency is read from the fitted curve at half-maximal effect; nearly all actives have a fitted effect of over 55% in size
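Chicken DT40 Tdp1-/- cells stably complemented with human TDP1 were seeded at 400 cells/well with DMSO in place of 20 nM camptothecin. After compound pinning, cells grew at least 48 hr at 37 °C; viability read by CellTiter-Glo luminescence.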
ELG1 repair inh: qHTS screen for small molecules that inhibit ELG1-dependent DNA repair in human embryonic kidney (HEK293T) cells expressing luciferase-tagged ELG1; Potency, µM (series often up to 46.1 µM), for the others: at the highest dose activity change, negative = inhibition, most hits filed as inhibitors; AID 504467, 2011; HEK293T ELG1-luciferase reporter, luminescence, 16 h; DNA damage induced by 5-fluorouridine; 330,000 tested, 2.3% active; also: potency is read from the fitted curve at half-maximal effect; nearly all actives have a fitted effect of over 55% in size
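HEK293T cells expressing luciferase-tagged ELG1 (2,000/well) received 5-Fluorouridine plus compound or DMSO for 16 hr at 37 °C. Luciferase was read by ONE-Glo luminescence after 30 min at room temperature.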
IL1B secr inh: qHTS for Inhibitors of Inflammasome Signaling: IL-1-beta AlphaLISA Primary Screen. activity change, % at 57.5 µM. THP-1 LPS/ATP IL-1B secretion, AlphaLISA, 16 h; active compounds read low. 360,000 tested, 4.7% active. AID 743279, 2014; in the data active = activity change below about -50%; inconclusive = mostly about -30% to -49%
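Secreted IL-1B measured by AlphaLISA bead assay after 16 h compound exposure of THP-1 cells; compounds (final up to 57.5 uM) added 1 h before LPS (250 ng/mL) and ATP (1.25 mM) stimulation; lower signal means less secretion.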
The depositor's hits bear a star; [ ] = dose if it differs, or a comment. Rows were chosen to be rich in hits. Some 19% of all compounds tested hit in one or more screens of this group. Unless noted, calls follow the shape of the dose curve; as a rule, active = well fitted curve in the direction sought with a large enough effect; inconclusive = small, poorly fitted or top-dose-only effect, or another doubt; inactive = no such curve, though single readings can be large; an effect the other way counts as inactive or inconclusive. Unless noted, % is scaled to controls: 0 for no effect and ±100 for the full control effect.

For CC1=C(C(=O)OC(C)C)C(c2ccc3c(c2)OCO3)NC(=O)N1 (stereo not given) the results were HT1080-NT tox 5%, TDP1 cell CPT -14%, HT1080 IDH1KD tx 2%, TDP1 cell noCPT -1%, ELG1 repair inh 18% and IL1B secr inh 1.
Screening COc1ccc(C(=O)Nc2ccc(N3CCN(C)CC3)cc2)cc1OC returned HT1080-NT tox -3%, TDP1 cell CPT 5%, HT1080 IDH1KD tx 4%, TDP1 cell noCPT -29%, ELG1 repair inh inconclusive and IL1B secr inh -81*.
`COc1ccc(-c2oc3c(c2C#CC2(O)CCCCC2)C(OC)CCC3)cc1` (stereo not given) gave HT1080-NT tox inconclusive, TDP1 cell CPT inconclusive, HT1080 IDH1KD tx inconclusive, TDP1 cell noCPT -29% and IL1B secr inh inconclusive.
Screening O=S(=O)(Nc1nccs1)c1ccc(NS(=O)(=O)c2c(F)cc(F)c(Cl)c2F)cc1 returned HT1080-NT tox 1%, TDP1 cell CPT 4%, HT1080 IDH1KD tx 3%, TDP1 cell noCPT 9%, ELG1 repair inh -2% and IL1B secr inh 18.
For COC(=O)c1c(N)c2ccccc2[nH]c1=O the results were HT1080-NT tox -1%, TDP1 cell CPT -6%, HT1080 IDH1KD tx -6%, TDP1 cell noCPT -7%, ELG1 repair inh -2% and IL1B secr inh -2.
Clc1ccc(COn2c(-c3ccccc3)nc3ccccc32)cc1 was read as HT1080-NT tox -5%, TDP1 cell CPT inconclusive, HT1080 IDH1KD tx 0%, TDP1 cell noCPT 23µM*, ELG1 repair inh 10% and IL1B secr inh inconclusive.
Cc1cc(C(=O)CSc2nc3ccc(Cl)cc3[nH]2)c(C)n1C was read as HT1080-NT tox -30%, TDP1 cell CPT inconclusive, HT1080 IDH1KD tx -10%, TDP1 cell noCPT inconclusive, ELG1 repair inh -9% and IL1B secr inh -6.
C[C@]12CCC(O)CC1CCC1C2CC[C@]2(C)C(c3cc(C(F)(F)F)n[nH]3)CCC12 (stereo not given in full) was read as HT1080-NT tox 0%, TDP1 cell CPT inconclusive, HT1080 IDH1KD tx 0%, TDP1 cell noCPT 13µM*, ELG1 repair inh inconclusive and IL1B secr inh 20.
`CCN(CC(=O)Nc1c(F)cccc1F)C(=O)c1cccc(S(=O)(=O)N2CCCCCC2)c1` gave HT1080-NT tox -3%, TDP1 cell CPT -20%, HT1080 IDH1KD tx -1%, TDP1 cell noCPT inconclusive, ELG1 repair inh -16% and IL1B secr inh -18.
Screening O=C(CSc1nc2[nH]ncc2c(=O)n1-c1ccccc1)c1ccc2c(c1)OCCO2 returned HT1080-NT tox -25%, TDP1 cell CPT inconclusive, HT1080 IDH1KD tx -5%, TDP1 cell noCPT inconclusive, ELG1 repair inh inconclusive and IL1B secr inh -54*.
`CC(=O)c1ccc(NC(=O)CC2Oc3ccc(C)cc3NC2=O)cc1` (stereo not given) gave TDP1 cell CPT -19% and TDP1 cell noCPT -29%.
Screening O=C(C1=C[C@@H](c2coc3ccccc3c2=O)C[C@@H](OCc2ccc(CO)cc2)O1)N1CCN(Cc2ccccc2)CC1 returned HT1080-NT tox -2%, TDP1 cell CPT 18µM*, HT1080 IDH1KD tx 2%, TDP1 cell noCPT inconclusive, ELG1 repair inh inconclusive and IL1B secr inh inconclusive.
For CCc1noc(-c2ccc(NCc3ccccc3)c([N+](=O)[O-])c2)n1 the results were TDP1 cell CPT 23µM* and TDP1 cell noCPT 18µM*.
CC1=CC(C)C2COC(c3ccc[n+](C)c3)C1C2C (stereo not given) was read as HT1080-NT tox 4%, TDP1 cell CPT 8.2µM*, HT1080 IDH1KD tx -13%, TDP1 cell noCPT 8.2µM*, ELG1 repair inh -3% and IL1B secr inh 0.
For COc1cc(CNCCN2CCOCC2)ccc1OCc1ccccc1Cl the results were HT1080-NT tox -19%, TDP1 cell CPT inconclusive, HT1080 IDH1KD tx -16%, TDP1 cell noCPT 18µM*, ELG1 repair inh -11% and IL1B secr inh -16.
CC(=O)NC(Cc1cccc(C)c1)C(=O)NC1CCN(C(=O)c2ccc([N+](=O)[O-])cc2)CC1 (stereo not given) was read as HT1080-NT tox 1%, TDP1 cell CPT -2%, HT1080 IDH1KD tx 13%, TDP1 cell noCPT -24%, ELG1 repair inh 7% and IL1B secr inh 4.
`[O-]/[N+](=C\c1ccco1)c1ccc(Cl)cc1` gave HT1080-NT tox -1%, TDP1 cell CPT inconclusive, HT1080 IDH1KD tx 0%, TDP1 cell noCPT inconclusive, ELG1 repair inh inconclusive and IL1B secr inh -3.
COc1ccccc1CN1C(=O)C(Cc2ccccc2)ON=C1c1ncccc1C (stereo not given) was read as HT1080-NT tox -20%, TDP1 cell CPT inconclusive, HT1080 IDH1KD tx -4%, TDP1 cell noCPT inconclusive and IL1B secr inh 0.
`Cc1ccc(C)c(C(=O)CSc2nc(N)cc(=O)[nH]2)c1` gave HT1080-NT tox 11%, TDP1 cell CPT -18%, HT1080 IDH1KD tx 8%, TDP1 cell noCPT -22%, ELG1 repair inh 19% and IL1B secr inh 29.
NC(CCc1ccccc1)c1csc(NC(=O)Nc2cccc(Cl)c2)n1 (stereo not given) was read as HT1080-NT tox inconclusive, TDP1 cell CPT 26µM*, HT1080 IDH1KD tx inconclusive, TDP1 cell noCPT 23µM* and IL1B secr inh -61*.
For CC1CCCN(c2nc(N(C)c3ccccc3)nc(N)c2[N+](=O)[O-])C1 (stereo not given) the results were HT1080-NT tox inconclusive, TDP1 cell CPT inconclusive, HT1080 IDH1KD tx -17%, TDP1 cell noCPT inconclusive, ELG1 repair inh -9% and IL1B secr inh inconclusive.
Screening CC1(C)CC(N=c2cc(-c3ccccc3)oc3ccc(Cl)cc23)CC(C)(C)N1 returned HT1080-NT tox 7.3µM*, TDP1 cell CPT 5.2µM*, HT1080 IDH1KD tx 16µM*, TDP1 cell noCPT 5.8µM*, ELG1 repair inh inconclusive and IL1B secr inh -102*.

Screening results as filed in PubChem.
